Screens as filed in PubChem.
Compounds with a hit are over-represented: about 18% of the library has one in this group of screens.
IL-1B inflam inh = inflammasome signaling inhibition, IL-1 beta readout; activity change, % at 57.5 µM; THP-1 LPS/ATP IL-1B secretion, AlphaLISA, 16 h; active compounds read low; hit rate 4.7% among 360,000; in the data active = activity change below about -50%; inconclusive = mostly about -30% to -49%
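Secreted IL-1B measured by AlphaLISA bead assay after 16 h compound exposure of THP-1 cells; compounds (final up to 57.5 uM) added 1 h before LPS (250 ng/mL) and ATP (1.25 mM) stimulation; lower signal means less secretion.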
Six1-Eya2 inh = Six1/Eya2 interaction inhibition | AlphaScreen GST-Six1/His-Eya2 binding, biochemical; active compounds read low | activity change, % (test concentration not listed) | hit rate 0.56% among 360,000 | AID 651725; in the data active = activity change below about -65%; inconclusive = mostly about -30% to -63%
Target sequence (O00167 whole entry, looked up): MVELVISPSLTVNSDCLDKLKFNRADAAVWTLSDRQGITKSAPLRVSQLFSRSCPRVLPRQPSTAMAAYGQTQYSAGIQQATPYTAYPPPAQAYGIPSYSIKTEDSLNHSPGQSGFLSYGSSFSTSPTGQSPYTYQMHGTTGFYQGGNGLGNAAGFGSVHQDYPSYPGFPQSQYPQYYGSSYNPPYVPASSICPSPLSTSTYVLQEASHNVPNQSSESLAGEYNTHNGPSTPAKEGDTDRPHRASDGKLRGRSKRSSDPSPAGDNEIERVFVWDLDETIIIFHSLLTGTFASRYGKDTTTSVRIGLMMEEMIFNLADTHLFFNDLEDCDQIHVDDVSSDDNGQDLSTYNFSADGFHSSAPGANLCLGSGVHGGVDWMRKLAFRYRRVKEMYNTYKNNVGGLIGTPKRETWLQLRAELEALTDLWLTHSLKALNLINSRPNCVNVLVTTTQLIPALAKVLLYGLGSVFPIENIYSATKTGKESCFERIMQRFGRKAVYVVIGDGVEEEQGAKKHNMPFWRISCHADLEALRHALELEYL
Target sequence (Q15475 whole entry, looked up): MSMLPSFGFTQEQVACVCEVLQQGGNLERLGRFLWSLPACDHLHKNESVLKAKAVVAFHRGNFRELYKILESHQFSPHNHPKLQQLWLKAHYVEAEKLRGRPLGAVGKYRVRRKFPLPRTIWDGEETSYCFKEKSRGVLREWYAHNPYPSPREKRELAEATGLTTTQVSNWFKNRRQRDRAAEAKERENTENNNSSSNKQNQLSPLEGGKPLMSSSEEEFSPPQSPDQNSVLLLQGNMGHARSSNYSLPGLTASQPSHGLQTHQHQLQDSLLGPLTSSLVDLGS
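AlphaScreen with GST-Six1 and His-Eya2 (5X mix: 250 nM and 500 nM), glutathione donor and nickel acceptor beads; buffer 50 mM Tris pH 8.0, 300 mM NaCl, 1 mM TCEP; 1 h at 37 C in the dark.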
CtBP-E1A blk = inhibitors of CtBP/E1A interaction; AlphaScreen GST-E1A/His-CtBP binding, 1536-well; active compounds read low; activity change, % (test concentration not listed); hit rate 0.49% among 340,000; in the data active = activity change below about -65%; inconclusive = mostly about -30% to -63%
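Protein mix (5X: 125 nM each GST-E1A, His-CtBP) was incubated with pinned compound 2 h at 37 deg C in dark, in 50 mM Tris pH 8.0 buffer with 300 mM NaCl. Glutathione donor and nickel acceptor beads followed; AlphaScreen signal read after 1 h.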
DT40 TDP1 CPT = growth inhibition of DT40 Tdp1-/-;hTDP1 cells with camptothecin (screen for TDP1 inhibitors); chicken DT40 Tdp1-/-;hTDP1 cells + 20 nM CPT, ATP luminescence, 48 h; Potency, µM (highest dose often 46.2 µM), inactives show at the top dose activity change, negative = growth inhibition, usual class: inhibitors; hit rate 12% among 420,000; note: potency is the fitted concentration of half-maximal effect; nearly all actives have a fitted effect of over 55% in size
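Chicken DT40 Tdp1-/- cells stably complemented with human TDP1 were seeded at 400 cells/well in medium containing 20 nM camptothecin, exposed to pin-transferred compounds, and grown at 37 °C for at least 48 hr. Viability was read as ATP luminescence.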
TDP1 cell noCPT = qHTS for Inhibitors of human tyrosyl-DNA phosphodiesterase 1 (TDP1): qHTS in cells in absence of CPT. DT40 Tdp1-/- hTDP1 cells, no CPT, ATP luminescence, 48 h. Potency, µM (doses to about 46.2 µM), for the others: at the highest dose activity change, negative = growth inhibition, hits mostly inhibitors. hit rate 15% among 420,000. AID 686978, 2013; note: potency is the fitted concentration of half-maximal effect; nearly all actives have a fitted effect of over 55% in size
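Compound effects on proliferation are scored in DT40 Tdp1-/-;hTDP1 cells in the absence of CPT. ATP levels (CellTiter-Glo luminescence) are recorded after a ≥48 hr, 37 °C incubation.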
TDP1 block = inhibitors of human tyrosyl-DNA phosphodiesterase TDP1. hit rate 0.28% among 350,000. Q9NUW8. AID 485290. Potency, µM (titrated, usually from 130 µM), inactives show top-dose activity change, negative = inhibition, usual class: inhibitors. recombinant TDP1, AlphaScreen DNA substrate cleavage; note: potency is the fitted concentration of half-maximal effect; nearly all actives have a fitted effect of over 40% in size
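Tdp1 1 nM final; 15 min RT w/ cpd; substrate 15 nM, 5 min; beads 10 ug/ml, 10 min; AlphaScreen read. Neg ctrl: no enzyme.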
* marks the source's active call; other numbers are inactive results; [ ] = dose if it differs, or a comment. Unless noted, calls come from the whole dose curve; as a rule, active = well fitted curve in the direction sought with a large enough effect; inconclusive = small, poorly fitted or top-dose-only effect, or another doubt; inactive = no such curve, though single readings can be large; an effect the other way counts as inactive or inconclusive. % is set by controls: 0 for no effect and ±100 for the full control effect.

What do the screens show for `CCCCCCn1c(N2CCN(c3cccc(Cl)c3)CC2)nc2c1c(=O)[nH]c(=O)n2C`?
IL-1B inflam inh: inconclusive; Six1-Eya2 inh: -10; CtBP-E1A blk: 1; DT40 TDP1 CPT: inconclusive; TDP1 cell noCPT: 23µM*; TDP1 block: 4%

How did Cc1ccccc1NC(=O)Cn1c(=O)n(Cc2ccc3c(c2)OCO3)c(=O)c2oc3ccccc3c21 do in these assays?
DT40 TDP1 CPT: 4.1µM*; TDP1 cell noCPT: 8.2µM*; TDP1 block: 3%

How did COc1ccc(C(=O)NC(=S)NNC(=O)c2ccc(NC(=O)C(C)C)cc2)cc1 do in these assays?
IL-1B inflam inh: -4; Six1-Eya2 inh: -22; CtBP-E1A blk: 1; DT40 TDP1 CPT: 16µM*; TDP1 cell noCPT: 15µM*; TDP1 block: 8%

What do the screens show for `COc1ccc(S(=O)(=O)N2CCCCC2)cc1NC(=O)CN(C)C1CCCCC1`?
IL-1B inflam inh: -70*; Six1-Eya2 inh: -5; CtBP-E1A blk: -7; DT40 TDP1 CPT: inconclusive; TDP1 cell noCPT: inconclusive; TDP1 block: 3%

What do the screens show for `NS(=O)(=O)c1cccc(NC(=O)Cn2cnc3ccccc3c2=O)c1`?
IL-1B inflam inh: 8; Six1-Eya2 inh: 6; CtBP-E1A blk: -2; DT40 TDP1 CPT: 4%; TDP1 cell noCPT: -7%; TDP1 block: 7%

What do the screens show for `Cc1cc(=O)[nH]c(N/N=C/c2c(C)nn(-c3ccc(F)cc3)c2Cl)n1`?
IL-1B inflam inh: 9; Six1-Eya2 inh: -2; CtBP-E1A blk: -27; DT40 TDP1 CPT: -24%; TDP1 cell noCPT: inconclusive; TDP1 block: 0%

How did CCc1ccc(CNCc2c(C(=O)O)n(Cc3cccc(F)c3)c3cc(OC)ccc23)cc1 do in these assays?
DT40 TDP1 CPT: 23µM*; TDP1 cell noCPT: 21µM*; TDP1 block: 8%

How did COc1ccc(C(NC(C)=O)c2cc(Cl)c3cccnc3c2O)cc1 (centres undefined) do in these assays?
IL-1B inflam inh: 256; Six1-Eya2 inh: -83*; CtBP-E1A blk: -93*; DT40 TDP1 CPT: 8.2µM*; TDP1 cell noCPT: 8.2µM*

What do the screens show for `O=C(Nc1ccc(S(=O)(=O)Nc2ccccc2)cc1)C1COc2ccccc2O1` (centres undefined)?
IL-1B inflam inh: -69*; Six1-Eya2 inh: -2; CtBP-E1A blk: 12; DT40 TDP1 CPT: 16µM*; TDP1 cell noCPT: 21µM*; TDP1 block: 2%

Results for COc1ccc(SC[C@H](C)CN2CC[C@H](C)CCC2=O)cc1 ?
IL-1B inflam inh: -13; Six1-Eya2 inh: -2; CtBP-E1A blk: -5; DT40 TDP1 CPT: inconclusive; TDP1 cell noCPT: inconclusive; TDP1 block: 0%

What do the screens show for `CCN1CCC2(CCN(C(=O)c3cc(COc4cc(C)ccc4C)on3)C2)C1` (centres undefined)?
IL-1B inflam inh: 31; Six1-Eya2 inh: -2; CtBP-E1A blk: -1; DT40 TDP1 CPT: -23%; TDP1 cell noCPT: 4%; TDP1 block: 4%

What do the screens show for `C/C(=C\c1ccc(Br)cc1)C(=O)c1c(C)cc(C)[nH]c1=O`?
IL-1B inflam inh: inconclusive; Six1-Eya2 inh: -6; CtBP-E1A blk: 5; DT40 TDP1 CPT: inconclusive; TDP1 cell noCPT: inconclusive

How did COC(=O)[C@@]12CCCN1[C@H](c1ccc(-c3ccc(Cl)c(Cl)c3)c(OC)c1)[C@H]1C(=O)N(C)C(=O)[C@H]12 do in these assays?
IL-1B inflam inh: inconclusive; Six1-Eya2 inh: -18; DT40 TDP1 CPT: 13µM*; TDP1 cell noCPT: 23µM*; TDP1 block: 5%

Results for Brc1ccc2c(c1)CN1CCCC1=N2 ?
IL-1B inflam inh: -8; Six1-Eya2 inh: -18; DT40 TDP1 CPT: 13µM*; TDP1 cell noCPT: 21µM*

How did O=C1/C(=C\c2cccc([N+](=O)[O-])c2O)SC(=S)N1Cc1ccccc1 do in these assays?
IL-1B inflam inh: 36; Six1-Eya2 inh: inconclusive; CtBP-E1A blk: -30; DT40 TDP1 CPT: 18µM*; TDP1 cell noCPT: 9.2µM*

Results for Cc1ccc(Cn2cc(S(=O)(=O)c3ccccc3)c(=O)c3cc(F)c(N4CCOCC4)cc32)cc1 ?
DT40 TDP1 CPT: inconclusive; TDP1 cell noCPT: inconclusive; TDP1 block: 5%

Results for CC(=O)Nc1sc(NC(=O)c2ccc([N+](=O)[O-])cc2)nc1-c1cccs1 ?
IL-1B inflam inh: inconclusive; Six1-Eya2 inh: -2; DT40 TDP1 CPT: -8%; TDP1 cell noCPT: -29%; TDP1 block: 5%

What do the screens show for `COc1cccc(NC(=O)C2CC2(c2cccc(OC)c2)c2cccc(OC)c2)c1` (centres undefined)?
IL-1B inflam inh: -19; Six1-Eya2 inh: 4; CtBP-E1A blk: 6; DT40 TDP1 CPT: inconclusive; TDP1 cell noCPT: inconclusive; TDP1 block: 0%

What do the screens show for `N#CC1=C(S)N(c2ccccc2)C(c2ccc(-c3ccccc3Cl)o2)NC1=O` (centres undefined)?
IL-1B inflam inh: inconclusive; Six1-Eya2 inh: -6; CtBP-E1A blk: 3; DT40 TDP1 CPT: inconclusive; TDP1 cell noCPT: inconclusive; TDP1 block: 3%

How did CCn1c(C)nc2cc(C(=O)NNC(=O)c3ccc(C)cc3)ccc21 do in these assays?
IL-1B inflam inh: 10; Six1-Eya2 inh: -6; CtBP-E1A blk: 2; DT40 TDP1 CPT: -3%; TDP1 cell noCPT: -23%; TDP1 block: -2%

How did O=C(CSc1nc(C2CC2)nc2ccccc12)Nc1ccccc1 do in these assays?
IL-1B inflam inh: -61*; Six1-Eya2 inh: -5; CtBP-E1A blk: -14; DT40 TDP1 CPT: -6%; TDP1 cell noCPT: inconclusive; TDP1 block: 5%

How did COc1ccc(Nc2nc(C(F)(F)F)nc(C)c2C#N)cc1 do in these assays?
IL-1B inflam inh: 20; Six1-Eya2 inh: 6; CtBP-E1A blk: -2; DT40 TDP1 CPT: 1%; TDP1 cell noCPT: -6%; TDP1 block: 3%

Results for Cc1ccc(C2=NOC(=O)/C2=C\C=C\c2ccccc2)cc1 ?
IL-1B inflam inh: -96*; Six1-Eya2 inh: 0; CtBP-E1A blk: 0; DT40 TDP1 CPT: 4.6µM*; TDP1 cell noCPT: 4.6µM*; TDP1 block: 6%

How did CCN(Cc1ccccc1)C(c1cccs1)c1nnnn1C1CCCCC1 (centres undefined) do in these assays?
IL-1B inflam inh: -8; Six1-Eya2 inh: 5; CtBP-E1A blk: 4; DT40 TDP1 CPT: inconclusive; TDP1 cell noCPT: 29µM*; TDP1 block: -7%

How did Cc1ccc(CNC(=O)c2cnc(N3CCCCC3)c3ccccc23)cc1 do in these assays?
DT40 TDP1 CPT: inconclusive; TDP1 cell noCPT: 16µM*; TDP1 block: -8%

What do the screens show for `COc1ccc(NC(=O)Cn2c(=O)oc3cc(S(=O)(=O)NC4CCCC4)ccc32)cc1OC`?
DT40 TDP1 CPT: inconclusive; TDP1 cell noCPT: 21µM*; TDP1 block: 2%
